Test [1] concerns Plasmodium falciparum Sir2 (PF13_0152, Sir2A). Put plainly: Plasmodium falciparum Sir2A binding compounds – biochemical, small-molecule microarray, 635 nm fluorescence, primary screen (AID 1098).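 Further: score merges spot fluorescence intensity with its signal-to-noise ratio.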 The settings on record: fluorescence 635 nm, higher = more signal.
Test [2] in a line: probe aDKK1 binding to arrayed compounds – biochemical, biotinylated probe, 635/667 nm fluorescence, primary screen (AID 1099).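 Further: score merges 667nm spot fluorescence with signal to noise across triplicate slides; reference of the scale not given here.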 The conditions noted are these: small-molecule microarray, higher = more signal.
Test [3] is described as follows: probe aCHRDL2 binding to arrayed compounds – biochemical, biotinylated probe, 635/667 nm fluorescence, primary screen (AID 1100). The conditions noted are these: small-molecule microarray, higher = more signal.
A short description of test [4]: change in splice reporter luminescence, either direction, cell-based, HEK293, spliceosome inhibition project, primary screen (AID 1101).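 Further: HEK293 cells carrying a splicing-competent luciferase reporter gene; test concentration not given here.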 The settings on record: HEK293 splicing luciferase reporter, 24 h, higher = more signal, called active from +8 up or from −8 down. (In general: In a reporter assay the amount or activity of a reporter protein is the signal.)
In test [5] the target is Fibroblast growth factor 10 (Homo sapiens) (UniProt O15520). Put plainly: compounds binding fibroblast growth factor 10 – biochemical, small-molecule microarray, 635 nm fluorescence, primary screen (AID 1102). The settings on record: FGF10 binding, fluorescence 635 nm, higher = more signal.
For test [6], the system named is glycogen synthase kinase-3 (GSK3A per assay name; protocol says GSK3B). Put plainly: compounds binding glycogen synthase kinase-3 – biochemical, small-molecule microarray, 635 nm fluorescence, GSK3A, primary screen (AID 1103). Further: the record names both GSK3A and GSK3B. The conditions noted are these: fluorescence 635 nm, higher = more signal.
Test [7] addresses Epidermal growth factor receptor (Homo sapiens) (UniProt P00533). Put plainly: compounds binding epidermal growth factor receptor – biochemical, small-molecule microarray, 635 nm fluorescence, primary screen (AID 1104).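 Further: score merges 667 nm emission intensity with spot signal to noise over triplicate slides.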 The settings on record: EGFR binding, higher = more signal.
Test [8] deals with Follistatin-related protein 3 (Homo sapiens) (UniProt O95633). Put plainly: compounds binding follistatin-related protein 3 – biochemical, small-molecule microarray, 635 nm fluorescence, primary screen (AID 1105).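 Further: score merges emission near 667 nm and signal to noise per printed spot across three slides.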 The conditions noted are these: FSTL3 binding, higher = more signal.
The target of test [9] is Dickkopf-related protein 1 (Homo sapiens) (UniProt O94907). Put plainly: small molecules binding DKK1 protein – biochemical, small-molecule microarray, 635 nm fluorescence scan, primary screen (AID 1106).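 Further: score merges emission near 667 nm with signal to noise over three replicate slides.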 The settings on record: higher = more signal.
For test [10], the system named is Inhibin beta A chain (activin A). Put plainly: small molecules binding activin A – biochemical, small-molecule microarray, 635 nm fluorescence scan, primary screen (AID 1107).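 Further: mouse activin A protein probed at 4.33 µg/mL on printed slides; score merges bound-protein fluorescence near 667 nm with spot signal-to-noise.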 The conditions noted are these: INHBA, higher = more signal.

Each structure is given as a SMILES string. Active and inactive are the calls of the source.

Sequence of Dickkopf-related protein 1 (Homo sapiens) (O94907 whole entry, looked up): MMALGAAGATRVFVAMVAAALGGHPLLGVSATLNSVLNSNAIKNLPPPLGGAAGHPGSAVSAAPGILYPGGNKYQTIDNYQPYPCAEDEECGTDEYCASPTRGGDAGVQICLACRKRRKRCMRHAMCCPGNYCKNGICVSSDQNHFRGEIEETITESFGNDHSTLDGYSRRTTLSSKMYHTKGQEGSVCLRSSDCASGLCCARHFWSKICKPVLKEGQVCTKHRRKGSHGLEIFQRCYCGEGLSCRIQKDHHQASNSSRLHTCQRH
Sequence of Follistatin-related protein 3 (Homo sapiens) (O95633 whole entry, looked up): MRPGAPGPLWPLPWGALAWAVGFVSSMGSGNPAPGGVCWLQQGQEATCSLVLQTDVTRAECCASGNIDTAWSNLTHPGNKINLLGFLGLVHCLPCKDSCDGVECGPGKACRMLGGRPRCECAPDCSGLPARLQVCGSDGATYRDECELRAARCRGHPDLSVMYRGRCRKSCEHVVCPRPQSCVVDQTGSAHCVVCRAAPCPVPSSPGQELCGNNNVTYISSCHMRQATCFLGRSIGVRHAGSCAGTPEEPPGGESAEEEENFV
Sequence of Epidermal growth factor receptor (Homo sapiens) (P00533 whole entry, looked up): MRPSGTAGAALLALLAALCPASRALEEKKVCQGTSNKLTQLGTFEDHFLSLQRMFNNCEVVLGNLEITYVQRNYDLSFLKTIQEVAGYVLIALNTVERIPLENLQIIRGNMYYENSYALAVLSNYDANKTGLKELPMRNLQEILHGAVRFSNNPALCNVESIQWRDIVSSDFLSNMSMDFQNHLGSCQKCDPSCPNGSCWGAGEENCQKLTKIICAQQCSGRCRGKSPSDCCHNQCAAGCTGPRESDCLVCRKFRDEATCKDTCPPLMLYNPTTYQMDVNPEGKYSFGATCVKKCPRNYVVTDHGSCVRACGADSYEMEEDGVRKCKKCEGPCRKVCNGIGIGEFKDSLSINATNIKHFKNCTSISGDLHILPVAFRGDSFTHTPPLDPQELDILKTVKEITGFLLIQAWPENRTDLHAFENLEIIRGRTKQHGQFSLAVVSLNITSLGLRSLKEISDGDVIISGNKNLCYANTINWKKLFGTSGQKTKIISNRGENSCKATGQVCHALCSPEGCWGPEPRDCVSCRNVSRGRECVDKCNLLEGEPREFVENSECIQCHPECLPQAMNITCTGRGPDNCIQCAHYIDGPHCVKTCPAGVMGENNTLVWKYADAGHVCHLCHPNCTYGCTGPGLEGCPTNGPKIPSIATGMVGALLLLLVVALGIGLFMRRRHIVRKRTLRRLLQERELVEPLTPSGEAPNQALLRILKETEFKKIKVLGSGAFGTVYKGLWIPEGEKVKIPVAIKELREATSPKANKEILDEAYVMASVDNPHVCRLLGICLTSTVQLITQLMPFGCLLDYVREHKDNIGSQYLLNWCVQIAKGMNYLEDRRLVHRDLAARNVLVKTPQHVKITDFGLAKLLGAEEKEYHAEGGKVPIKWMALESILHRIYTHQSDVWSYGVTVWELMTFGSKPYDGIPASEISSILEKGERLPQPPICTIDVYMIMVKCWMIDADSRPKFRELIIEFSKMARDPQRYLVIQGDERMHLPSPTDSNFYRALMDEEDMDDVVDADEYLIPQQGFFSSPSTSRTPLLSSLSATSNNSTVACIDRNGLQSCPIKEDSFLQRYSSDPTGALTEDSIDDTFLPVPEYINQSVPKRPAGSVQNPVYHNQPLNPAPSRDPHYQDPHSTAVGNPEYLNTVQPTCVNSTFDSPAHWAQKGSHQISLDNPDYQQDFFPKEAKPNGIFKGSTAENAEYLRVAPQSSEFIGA
Sequence of Fibroblast growth factor 10 (Homo sapiens) (O15520 whole entry, looked up): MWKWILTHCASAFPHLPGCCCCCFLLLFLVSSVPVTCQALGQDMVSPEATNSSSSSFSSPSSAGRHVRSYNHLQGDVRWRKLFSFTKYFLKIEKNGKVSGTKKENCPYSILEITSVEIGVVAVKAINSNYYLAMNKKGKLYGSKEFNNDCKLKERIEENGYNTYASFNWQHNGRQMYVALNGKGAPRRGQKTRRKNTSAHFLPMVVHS

Regarding `CCOC(=O)[C@H](CC(C)C)NC(=O)CCC1CC(OC(=O)NCc2ccc3c(c2)OCO3)CC2(CCCC(COC(=O)NCC(c3ccccc3)c3ccccc3)O2)O1` (stereo not given in full), the composite z-score is 0.517 in test [1]; -0.445 in test [2]; -0.491 in [3]; 0.685 in [5]; 0.206 in test [6]; -0.519 in [7]. Also, the composite z-score in test [8] amounted to 0.503; in [9] it was 0.0925; in test [10] it was 0.155. Besides, the z-score in test [4] is 0.907 (inactive).
As for `COC(=O)C=CCCc1coc(C=CCNC(=O)OC)n1`, the composite z-score in test [1] is 0.844; in [2], 0.161; in test [3] it was -0.388; in test [5] it was 0.789; in [6] it was 0.643; in [7], 0.867. Further, the composite z-score turned out to be 1.07 in test [8], 1.16 in test [9] and 1.3 in test [10]. In addition, the z-score in [4] is 0.183 (inactive).
With `COC(=O)NCC=Cc1nc(CCCO)co1`, the composite z-score in test [1] is 0.439; in [2] it was -0.414; in test [3], -0.576; in test [5] it was 0.534; in test [6], 0.926; in test [7], 0.581. The composite z-score was found to be 0.887 in test [8], 0.617 in [9] and 0.163 in test [10]. Further, the z-score in test [4] was 0.566 (inactive).
Regarding `O=C1[C@H]2[C@H]3[C@H](O)[C@H](O)CC(=NOC[C@@H](O)COCc4ccco4)[C@@H]3CC[C@H]2C(=O)N1C[C@@H]1CCCO1`, the composite z-score in test [1] was 0.396; in test [2] it was -0.549; in test [3], -1.2; in [5], 0.204; in [6], 1.24; in test [7], 1.14. Further, the composite z-score was determined as 1.49 in [8], 1.51 in [9] and 1.22 in test [10]. For the same molecule, in test [4], the z-score was -0.134 (inactive).
Consider `O=c1n(-c2ccccc2)c(=O)n2n1CC[C@@H]1C(=NOCc3ccccc3)[C@H]3O[C@H]3[C@@H](O)[C@@H]12`, for which the composite z-score in test [1] is -0.494; in test [2], -0.31; in test [3], -0.393; in [5] it was 0.334; in test [6] it was -0.864; in [7], -0.0683. For the same molecule, the composite z-score in [8] was -0.136; in test [9] it was 0.0228; in [10] it was 0.168. In test [4], the z-score was 0.491 (inactive).
For the molecule `CC(C)=NO[C@H](C)c1cn([C@H](CO)Cc2ccccc2)nn1`, the composite z-score in test [1] is 0.618; in test [2], -0.309; in [3], -0.113; in test [5] it was 0.443; in test [6] it was -0.122; in [7], 0.17. Besides, the composite z-score was -0.275 in test [8], 0.291 in [9] and 0.576 in test [10]. In [4], the z-score was 1 (inactive).
As for `CCOC(=O)NN=C1C[C@@H](O)[C@@H](O)[C@@H]2[C@@H]3C(=O)N(Cc4ccccc4)C(=O)[C@@H]3CC[C@H]12`, the composite z-score in test [1] was 0.245; in test [2], -0.259; in test [3] it was -0.301; in test [5], -0.0919; in [6], -0.435; in [7], 0.242. Also, the values for the composite z-score in test [8], in [9] and in test [10] were 0.0487, 0.615 and -0.0924, respectively. For the same molecule, the z-score in test [4] is -1.14 (inactive).
`C[C@@H]1CC[C@H]2C(=O)O[C@@H](COc3ccc(C(C)(C)C)cc3)CN2[C@@H]1c1ccc(Br)cc1`: the composite z-score in test [1] was -0.0295; in [2], -0.339; in test [3], -0.0805; in [5], -0.828; in [6], -0.796; in test [7], -0.291. The values for the composite z-score in test [8], in test [9] and in test [10] were -0.964, -0.924 and 0.011, respectively. The z-score in test [4] was -0.36 (inactive).
For `CC(CCN1CCCCc2nc(C)c(C)cc21)=NOC[C@@H](C)[C@H](OCc1ccccc1)C(C)C`, the composite z-score in [1] was -0.399; in test [2], -0.624; in test [3] it was -0.579; in test [5], -1.78; in test [6], -1.03; in test [7], -1.77. Besides, the composite z-score in [8] was -2.25; in [9], -0.991; in [10], 0.736. Also, the z-score in test [4] is -1.22 (inactive).
`COC(=O)[C@H]1[C@@H](O)[C@@]2(O)c3ccccc3O[C@@]2(c2ccccc2)[C@@H]1c1ccccc1`: the composite z-score in test [1] was -0.125; in [2], -0.12; in test [3], -0.535; in test [5] it was 0.0746; in [6], -0.0393; in [7], 0.396. The composite z-score was -0.134 in test [8], 0.384 in test [9] and -0.011 in test [10]. Moreover, the z-score in test [4] was 0.217 (inactive).
`CO[C@H]1COC(=O)[C@H](C)NC(=O)CC=C[C@@H](C)[C@H](OC)COC(=O)[C@@H](OCc2ccccc2)C=C[C@@H]1C`: the composite z-score in [1] was 0.68; in test [2], -0.747; in test [3], -1.33; in [5] it was 0.0389; in test [6], 0.362; in [7], 0.475. Also, the figures for the composite z-score in test [8], in test [9] and in test [10] were 0.492, 0.834 and 1.34, respectively. In addition, in test [4], the z-score was -0.00187 (inactive).
`CCOC(=O)[C@H](Cc1ccccc1)NC(=O)CCC1CC(OC(=O)NCCc2ccc(F)cc2)CC2(CCCC(COC(=O)NCCc3ccccc3OC)O2)O1` (stereo not given in full): the composite z-score was 1.14 in [1]; -0.275 in test [2]; -0.556 in test [3]; 1.06 in test [5]; 1.28 in test [6]; 0.42 in test [7]. Moreover, the values for the composite z-score in test [8], in test [9] and in test [10] were 0.857, 0.782 and -0.314, respectively. The z-score in test [4] is -0.0644 (inactive).
As to `C=CC[C@@H]1C=C[C@H](ON=C2[C@H]3CCn4c(=O)n(-c5ccccc5)c(=O)n4[C@H]3[C@H](O)[C@@H]3O[C@H]23)[C@@H](CO)O1`, the composite z-score in test [1] is 0.482; in test [2], -0.378; in test [3] it was -0.548; in test [5] it was 0.51; in test [6], -0.596; in test [7], 0.55. The composite z-score in test [8] came out at 0.485; in test [9] it was 0.536; in test [10] it was 0.376. Besides, in test [4], the z-score was 0.492 (inactive).
For the molecule `CO[C@@H]1COC(=O)[C@@H]2CCCN2C(=O)[C@@H](C)COC(=O)CC=C[C@H]1C`, the composite z-score in test [1] was 0.13; in test [2], -0.552; in test [3], -0.522; in test [5], 0.959; in test [6], 1.28; in test [7] it was 0.598. In addition, the composite z-score in test [8] is 0.993; in [9] it was 1.12; in test [10], -0.282. The z-score in test [4] was -0.203 (inactive).

The values above are taken from PubChem BioAssay.
